Test results as given in PubChem BioAssay AID709 (SRMLSC, 2007).
The campaign covered roughly 65,000 compounds. About 3,600 (5.5%) were called active. The sample as a whole holds a higher share of actives than the screen did. A number with no mark means an inactive call.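 How the source made its calls: active means at 10 µM, mean starting fluorescence two-fold or more over control wells; inactive means the rest.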

experiment: intrinsic fluorescence of library compounds, ex339/em460 – biochemical, MLSMR library, data from DPM-DC assay, artefact control, profiling panel (AID 709); settings: compound autofluorescence, ex339/em460 nm, NADH buffer; at 10 µM; active compounds read high; 1 = no-compound wells, NADH background;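 further: signal is the first read of a kinetic run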

Row | Compound | fluorescence fold increase
1 | CCCCn1c(SCC(=O)NCC2CCCO2)nc2ccc(N3CCOCC3)cc2c1=O (stereo unspecified) | 4.22 (active)
2 | CCOC(=O)c1[nH]cnc1C(=O)NC1CCCCC1 | 1.07
3 | CCCNc1ncnc2sc(C)c(C)c12 | 1.15
4 | Cc1cccc(N)c1SC1CCCCC1O (stereo unspecified) | 1.03
5 | CC(C)(C)n1nc2c(c1NC(=O)c1ccc(S(=O)(=O)N3CCCC3)cc1)CS(=O)C2 (stereo unspecified) | 1.02
6 | COCCCNC(=O)CSc1nc2ccc(N3CCOCC3)cc2c(=O)n1CCc1ccccc1 | 2.61 (active)
7 | CCc1ccccc1NC(=O)c1cccs1 | 1.09
8 | COc1cc2ccccc2cc1C(=O)Nc1ccc(S(=O)(=O)Nc2cc(C)on2)cc1 | 1.32
9 | CCC(CC)c1nnc(NS(=O)(=O)Cc2ccccc2)s1 | 1.09
10 | COc1ccc(C(=O)c2oc3ccc(Br)cc3c2NC(C)=O)cc1 | 1.11
11 | O=c1[nH]c(=O)n(Cc2ccco2)c2c1C(C(F)(F)F)(C(F)(F)F)N=C(c1ccco1)N2 | 1.16
12 | CC1CCCN(C(=O)c2ccc3c(c2)C(=O)N(CCC2=CCCCC2)C3=O)C1 (stereo unspecified) | 1.04
13 | Cc1ccc2nc(-c3ccc(SCC(=O)Nc4cc(C)on4)nc3)[nH]c2c1 | 3.38 (active)
14 | O=C(Oc1ccccc1)c1ccc2nccnc2c1 | 1.04
15 | CCOC(=O)N1CCC(NC(=O)CN2C(=O)COc3ccc(C(C)(C)C)cc32)CC1 | 1.02
16 | Cc1ccc(C)c(S(=O)(=O)n2cnc3ccccc32)c1 | 1.02
17 | O=C(Nc1ccc(-c2nnc(-c3ccccc3)o2)cc1)c1ccc(Br)o1 | 1.45
18 | O=C1C(C=NCC2CCCO2)=C(O)c2ccccc21 (stereo unspecified) | 1.09
19 | CN(C)CCCn1c(N)c(C#N)c2nc(C#N)c(C#N)nc21 | 3.35 (active)
20 | O=C(NCc1ccc(Cl)cc1)c1cc2c(nc3sccn32)s1 | 2.6 (active)
21 | COc1ccc(OC)c(-n2cc3c(=O)n(C)c(=O)n(C)c3c2)c1 | 1.3
22 | CCOc1cccc(=O)c2c(C)n(CC3CCCO3)c(C)c12 (stereo unspecified) | 1.05
23 | O=C(OC1CCOC1=O)c1ccc(-c2nc3ccccc3s2)s1 (stereo unspecified) | 5 (active)
24 | Cc1nc(N2CCN(c3ncccn3)CC2)c2oc3ccccc3c2n1 | 1.16

Row | Compound | fluorescence fold increase
25 | COc1ccc(-n2nnc3c(=O)n(CC(=O)N4CCC(Cc5ccccc5)CC4)cnc32)cc1 | 1.08
26 | COC(=O)c1ccc(Oc2nc(Nc3ccc(F)cc3)nc(N3CCCC3)n2)cc1 | 1.09
27 | CCOc1cc2[nH]c(=S)n(CCCN3CCCC3=O)c(=O)c2cc1OCC | 1.07
28 | CCCCOc1ccc(-c2ncc(C(=O)OCC)c(N)n2)cc1 | 1.17
29 | CC1CCCN(C(=O)Cn2c(=O)oc3ccccc32)C1 (stereo unspecified) | 1.09
30 | COCCn1nnnc1CN1CCC(NC(=O)Nc2cccc(OC)c2)CC1 | 1.05
31 | CSCCC(NC(N)=O)C(=O)N(C)CC(=O)Nc1ccc(C)cc1 (stereo unspecified) | 0.91
32 | Cc1ccc(NC(=O)c2nc[nH]c2C(=O)N2CCCCC2)c(C(=O)c2ccccc2)c1 | 1.13
33 | CCOc1ccc2[nH]c(=O)c(C(c3nnnn3CCOC)N3CCOCC3)cc2c1 (stereo unspecified) | 5.03 (active)
34 | COC(=O)c1c(NC(=O)CSc2nncs2)sc2c1CCCCC2 | 1.1
35 | CC(=O)OCc1cc2cc(C)ccc2[nH]c1=O | 1.43
36 | CCOc1c(OC)cc(C2C(C#N)=C(N)Oc3n[nH]c(-c4ccncc4)c32)cc1OC (stereo unspecified) | 1.13
37 | CCOc1ccc(CCNC(=O)C2CCN(c3ccc(N4CCOCC4)nn3)CC2)cc1OCC | 4.91 (active)
38 | Cc1cc(C)nc(N2CCN(c3ncnc4c3oc3ccccc34)CC2)n1 | 1.27
39 | Cc1c(C(=O)N2CCOCC2)[nH]c2ccc(OCc3ccccc3)cc12 | 1.13
40 | COc1ccc(S(=O)(=O)N2CCCC2)c(C)c1C | 1.06
41 | CCCCCC(=O)Nc1ccc2oc(-c3ccncc3)nc2c1 | 3.72 (active)
42 | CCC1CCCCN1C(=O)Nc1cccc(NC(=O)N2CCCCC2CC)c1 (stereo unspecified) | 1.13
43 | Cc1nc2ccccc2c(=O)n1CCCn1ccnc1 | 1.18
44 | Cc1cc(NCc2ccco2)n2c(nc3ccccc32)c1C#N | 2.23 (active)
45 | CC(C)C(C(=O)NC1CCCCC1)N(CC1CCCO1)C(=O)CNS(=O)(=O)c1ccc(F)cc1 (stereo unspecified) | 1.11
46 | Cc1ccc(OCc2nc(C#N)c(N3CCCC3)o2)cc1 | 1.03
47 | Cn1c(COc2ccc(Cl)cc2)nc2ccccc2c1=O | 1.18
48 | CCC(c1nnnn1Cc1ccco1)N(Cc1cc2cc(OC)ccc2[nH]c1=O)C1CCCCC1 (stereo unspecified) | 1.39

Row | Compound | fluorescence fold increase
49 | CCNC(=O)CN(c1ccc(C)cc1)S(=O)(=O)c1ccc(SC)cc1 | 1.06
50 | COC(=O)c1sc(=S)n(-c2ccccc2)c1N | 1.02
51 | COc1cccc(N2CCN(C3CC(=O)N(c4ccc(Cl)cc4)C3=O)CC2)c1 (stereo unspecified) | 1.12
52 | COCc1nnc(NC(=O)CS(=O)(=O)Cc2ccccc2)s1 | 1.1
53 | c1ccc(COc2nsnc2N2CCOCC2)cc1 | 1.12
54 | O=C(Cn1cnc2c(nnn2-c2ccccc2)c1=O)N1CCC(Cc2ccccc2)CC1 | 1.07
55 | CCC(c1nnnn1Cc1ccccc1)N(Cc1cc2cc(OC)ccc2[nH]c1=O)CC1CCCO1 (stereo unspecified) | 1.46
56 | O=C1C=C(NCCNc2c(F)c(F)c(CO)c(F)c2F)CCC1 | 1.14
57 | Cc1ccc(S(=O)(=O)N2CCC(C(=O)N[C@@H](C)C(=O)NCCc3ccccc3)CC2)cc1 | 1.11
58 | Fc1c(F)c(C(F)(F)F)c(F)c(F)c1N1CCN(c2ccc3nnc(C(F)(F)F)n3n2)CC1 | 1.93
59 | CCOC(=O)c1oc2ccccc2c1NC(=O)c1cccs1 | 1.25
60 | CC1(C)Cc2c(C#N)c(SCc3nc4ccccc4[nH]3)nc(N3CCOCC3)c2CO1 | 1.39
61 | CCOc1cc(-c2nc3cc(C)ccn3c2NCC2CCCO2)ccc1O (stereo unspecified) | 3.63 (active)
62 | COc1ccc(OC)c2c1sc(=NC(=O)CN1C(=O)CCC1=O)n2C | 1.13
63 | Cc1ccc(C(C(=O)NCc2ccco2)N(CC2CCCO2)C(=O)Cn2nnc3ccccc32)cc1 (stereo unspecified) | 0.88
64 | C[N+]1(CCNC(=O)/C=N/O)CCCCC1 | 1.1
65 | COc1ccc(CCNC(=O)CSc2nnc(-c3cccc(F)c3)o2)cc1OC | 1.07
66 | OC1CN=C2Sc3ccccc3N2C1 (stereo unspecified) | 1.06
67 | COc1ccccc1Oc1ccc(S(=O)(=O)Nc2cccnc2)cc1 | 1.1
68 | Cn1cccc1Cc1nnc(SCC(=O)NCCc2ccccc2)n1-c1ccc(F)cc1 | 1.12
69 | CCOC(=O)c1cc2ccccc2nc1C | 1.08
70 | CCOC(=O)c1c(NC(=O)c2ccc(Br)o2)sc2c1CCCC2 | 2.17 (active)
71 | CCn1c(=N)c(S(=O)(=O)c2ccc(F)cc2)cc2c(=O)n3ccccc3nc21 | 3.45 (active)
